# PubChem BioAssay
# The source made the active and inactive calls. Rule as the data show it, unless noted: active = inhibition above about 80%; inactive = the rest.
# Experiments:
# [1] = LFS_MB_P medulloblastoma growth inhibition, cell-based, chromothripsis tumors, cisplatin or BGB combos (AID 1671449); settings: LFS_MB_P medulloblastoma cells;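 also: cells exposed for 96 hours; 0% = vehicle DMSO and 100% = killing by high DMSO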
# [2] = HDN33 neuroblastoma growth inhibition, cell-based, chromothripsis tumors, cisplatin or BGB combos (AID 1671450); settings: HDN33 neuroblastoma cells, stronger effect = higher value;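 also: cells exposed to compound for four days; 0% = vehicle DMSO and 100% = cell killing by high DMSO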
# [3] = ICB984 medulloblastoma cell growth inhibition, synergistic combos for chromothripsis tumors, cisplatin or BGB combos (AID 1671451; call rule not given here;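 also: cells exposed for 96 hours before readout; 0% = vehicle DMSO and 100% = killing by high DMSO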); settings: ICB984 medulloblastoma cells, drug combinations, stronger effect = higher value
# [4] = LFS_MB_1R medulloblastoma cell growth inhibition, synergistic combos for chromothripsis tumors, cisplatin or BGB combos (AID 1671452); settings: LFS_MB_1R medulloblastoma cells, stronger effect = higher value;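 also: cells exposed for 96 hours before readout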
# [5] = HTB85 osteosarcoma cell growth inhibition, synergistic combos for chromothripsis tumors, BGB or cisplatin IC20 combos (AID 1671453); settings: HTB85 osteosarcoma cells, drug combinations, stronger effect = higher value;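 also: cells exposed for 96 hours before readout; 0% = vehicle DMSO and 100% = high DMSO killing control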
# [6] = CRL2098 osteosarcoma cell growth inhibition, synergistic combos for chromothripsis tumors, BGB or cisplatin IC20 combos (AID 1671454); settings: CRL2098 osteosarcoma cells, drug combinations, stronger effect = higher value;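 also: cells exposed for 96 h before readout; 0% = vehicle DMSO and 100% = killing by high DMSO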
# [7] = HD-MB03 medulloblastoma cell growth inhibition, synergistic combos for chromothripsis tumors, BGB or cisplatin IC20 combos (AID 1671455; in the data active = inhibition above about 83%;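 also: 0% = vehicle DMSO and 100% = high DMSO as cytotoxic control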); settings: HD-MB03 medulloblastoma cells, stronger effect = higher value
# [8] = UWB1.289 ovarian carcinoma cell growth inhibition, synergistic combos for chromothripsis tumors, BGB or cisplatin combos (AID 1671456); settings: UWB1.289 ovarian carcinoma cells, stronger effect = higher value;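 also: cells exposed to compound for four days; 0% = vehicle DMSO and 100% = killing by high DMSO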
# [9] = LFS_MB_2R medulloblastoma cell growth inhibition, synergistic combos for chromothripsis tumors, cisplatin combos (AID 1671457); settings: LFS_MB_2R medulloblastoma cells, stronger effect = higher value;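 also: cells exposed to compound for four days before readout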
# [10] = MDA-MB-436 breast carcinoma cell growth inhibition, synergistic combos for chromothripsis tumors, BGB or cisplatin combos (AID 1671458; call rule not given here;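 also: cells exposed for 96 hours; 0% = vehicle DMSO and 100% = killing by high DMSO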); settings: MDA-MB-436 breast carcinoma growth inhibition, drug combinations, stronger effect = higher value
# [11] = UWB1.289_BRCA1 ovarian cancer growth, cell-based, BGB or cisplatin combinations (AID 1671459); settings: UWB1.289 BRCA1 ovarian carcinoma, drug combinations, stronger effect = higher value
# [12] = human astrocyte viability loss, single and combined drugs, cytotoxicity control for chromothriptic childhood tumor combination screen, cell-based, BGB or cisplatin IC20 combos (AID 1671460); settings: Human astrocytes, drug combinations, stronger effect = higher value;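 also: cells exposed to compounds for 96 hours before viability readout; 0% = vehicle and 100% = killing control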
# [13] = growth inhibition of BT084 medulloblastoma cells, cell-based, ICGC_MB145, cisplatin and BGB IC40 combos (AID 1671461); settings: drug combinations, stronger effect = higher value;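 also: cells exposed to drugs for 96 hours; 0% = vehicle DMSO and 100% = high DMSO full killing control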
# [14] = growth inhibition of RCMB18 medulloblastoma cells, cell-based, cisplatin and BGB IC40 combos (AID 1671462); settings: stronger effect = higher value;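 also: cells exposed to compound for four days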
# [15] = growth inhibition of CRL1545 osteosarcoma cells, cell-based, cisplatin and BGB IC20 combos (AID 1671464); settings: stronger effect = higher value;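 also: cells exposed to compound for 96 hours before readout; 0% = vehicle DMSO and 100% = high DMSO killing control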
# [16] = measured here: combination with BGB IC40, at 0.05 µM
# [17] = measured here: with BGB IC20 combination, at 0.5 µM
# [18] = measured here: with cisplatin IC20 combination, at 0.5 µM
# [19] = measured here: combination with cisplatin, at 0.5 µM
# [20] = measured here: combination with cisplatin, at 5 µM
smiles,measurement,setting,value
C=C(C)C1CCC2(C(=O)O)CCC3(C)C(CCC4C5(C)CCC(O)C(C)(C)C5CCC43C)C12 (stereo not drawn),inhibition,"[1]; at 0.5 µM, stronger effect = higher value",-26.5% (inactive)
same,inhibition,"[1]; measured here: combination with BGB IC20, at 0.005 µM",-25.5%
same,inhibition,"[1]; measured here: combination with BGB IC40, at 0.005 µM",15.5%
same,inhibition,[1]; [16],-1.2%
same,inhibition,"[1]; measured here: combination with cisplatin, at 0.5 µM, stronger effect = higher value",-45.1%
same,inhibition,"[1]; measured here: combination with cisplatin, at 5 µM, stronger effect = higher value",-28.2%
same,inhibition,"[2]; BGB combo, at 5 µM",-9.64%
same,inhibition,[2]; at 0.5 µM,-2.09% (inactive)
same,inhibition,"[2]; cisplatin combo, at 5 µM",-9.94%
same,inhibition,[2]; [17],-1.87%
same,inhibition,[2]; [18],-3.24%
same,inhibition,"[2]; single agent, at 5 µM",-1.41%
same,inhibition,"[3]; BGB IC20 combo, at 0.005 µM",-15.2%
same,inhibition,"[3]; BGB IC40 combo, at 0.005 µM",-18.6%
same,inhibition,"[3]; BGB IC40 combo, at 0.05 µM",9.33%
same,inhibition,[3]; at 0.5 µM,-29.1% (inactive)
same,inhibition,"[3]; cisplatin combo, at 0.05 µM",9.33%
same,inhibition,"[3]; cisplatin combo, at 0.5 µM",-38%
same,inhibition,"[3]; cisplatin combo, at 5 µM",-7.17%
same,inhibition,"[3]; measured here: 5 uM single agent, at 5 µM",-4.58%
same,inhibition,[4]; at 0.5 µM,-20% (inactive)
same,inhibition,[4]; [16],-20.5%
same,inhibition,[4]; [19],-33%
same,inhibition,[4]; [20],-12.9%
same,inhibition,[5]; at 0.5 µM,-2.9% (inactive)
same,inhibition,"[5]; measured here: with BGB IC20, at 0.5 µM",-17.7%
same,inhibition,"[5]; measured here: with BGB IC20, at 5 µM",-3.73%
same,inhibition,"[5]; measured here: with cisplatin IC20, at 0.5 µM",-4.54%
same,inhibition,"[5]; measured here: with cisplatin IC20, at 5 µM",5.41%
same,inhibition,"[5]; single agent, at 5 µM",-0.003%
same,inhibition,[6]; at 0.5 µM,-11.7% (inactive)
same,inhibition,"[6]; measured here: combination with BGB at IC20, at 0.5 µM",-25.6%
same,inhibition,"[6]; measured here: combination with cisplatin at IC20, at 0.5 µM",19.7%
same,inhibition,[7]; at 0.5 µM,-2.78% (inactive)
same,inhibition,"[7]; measured here: combo with BGB at IC20, at 0.5 µM",-2.46%
same,inhibition,"[7]; measured here: combo with cisplatin at IC20, at 0.5 µM",-4.95%
same,inhibition,[8]; at 0.5 µM,0.66% (inactive)
same,inhibition,"[8]; measured here: inhibition with BGB combination, at 0.05 µM",-7.77%
same,inhibition,"[8]; measured here: inhibition with cisplatin combination, at 0.05 µM",-4.44%
same,inhibition,[9]; at 0.5 µM,0.87% (inactive)
same,inhibition,[9]; [19],-5.32%
same,inhibition,[9]; [20],12.1%
same,inhibition,[10]; at 0.5 µM,-18.9% (inactive)
same,inhibition,"[10]; measured here: BGB combination, at 0.5 µM",-9.2%
same,inhibition,"[10]; measured here: BGB combination, at 5 µM",-5.74%
same,inhibition,"[10]; measured here: cisplatin combination, at 0.5 µM",-43.5%
same,inhibition,"[10]; measured here: cisplatin combination, at 5 µM",3.21%
same,inhibition,"[11]; BGB combination, concentration series, at 5 µM",-4.55%
same,inhibition,[11]; at 0.5 µM,-1.24% (inactive)
same,inhibition,"[11]; cisplatin combination, concentration series, at 5 µM",-5.38%
same,inhibition,[12]; at 0.5 µM,6.79% (inactive)
same,inhibition,"[12]; measured here: combo with BGB IC20, at 0.5 µM",-11.2%
same,inhibition,"[12]; measured here: combo with cisplatin IC20, at 0.5 µM",21%
same,inhibition,[13]; at 0.5 µM,-12.4% (inactive)
same,inhibition,"[13]; cisplatin combination, at 0.5 µM",-2.33%
same,inhibition,"[13]; cisplatin combination, at 5 µM",-35.9%
same,inhibition,"[13]; measured here: BGB IC40 combination 0.05 uM, at 0.05 µM",10.4%
same,inhibition,"[13]; single agent, at 5 µM",-5.82%
same,inhibition,[14]; at 0.5 µM,-0.59% (inactive)
same,inhibition,"[14]; cisplatin combo, at 5 µM",-5.83%
same,inhibition,"[14]; measured here: BGB IC40 combination, at 0.05 µM",12.3%
same,inhibition,[14]; [19],-32.4%
same,inhibition,"[14]; single agent, at 5 µM",7.3%
same,inhibition,[15]; at 0.5 µM,-2.94% (inactive)
same,inhibition,[15]; [17],-13.1%
same,inhibition,[15]; [18],2.15%
same,inhibition,"[15]; single agent, at 0.05 µM",-25.4%
same,inhibition,"[15]; single agent, at 5 µM",16.8%
